Measured values taken from PubChem BioAssay (NCATS).
Inconclusive results are not listed. The source made the active and inactive calls. Calls follow the shape of the dose curve; as a rule, active = well fitted curve in the direction sought with a large enough effect; inconclusive = small, poorly fitted or top-dose-only effect, or another doubt; inactive = no such curve, though single readings can be large; an effect the other way counts as inactive or inconclusive.

Key:
[1] = Cell Viability - LYMP2-023 (AID 975);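 also: cellular ATP measured by luciferase luminescence as viability proxy; series mostly up to about 92 µM; cells exposed to compound for 24 hours at 37 °C; nearly all actives have a fitted effect of over 55% in size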
How it was run: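 Concentration-dependent drop in intracellular ATP measures acute cytotoxicity in a human lymphoblastoid line treated for 24 hours in complete culture medium. AC50 values are taken from Hill-equation fits of qHTS data.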

[2] = Cell Viability - LYMP2-025 (AID 976);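 also: series mostly up to about 92 µM; cells exposed to compound for 24 h at 37 °C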
How it was run: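 In qHTS format, LYMP2-025 lymphoblastoid cells in complete culture medium received compound for 24 hr; ATP-based CellTiter-Glo signal gave viability, with AC50 derived by Hill equation.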

[3] = Cell Viability - LYMP2-002 (AID 977);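 also: series mostly up to about 92 µM; compound exposure lasted 24 h at 37 °C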
How it was run: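 Cytotoxicity is scored as concentration-dependent loss of cellular ATP in a human lymphoblastoid line after 24 hr compound treatment at 37 C. AC50 is obtained by modelling concentration-response data with the Hill equation.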

[4] = Cell Viability - LYMP2-006 (AID 978);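 also: series mostly up to about 92 µM; cells exposed to compound for 24 hours; nearly all actives have a fitted effect of over 60% in size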
How it was run: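 Cells are seeded at 2500 per well and rested 5 hr at 37 C. Compounds are added across a concentration series for 24 hr at 37 C, after which ATP is quantified by luciferase luminescence.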

[5] = Cell Viability - LYMP2-007 (AID 979);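 also: cells exposed to compound for 24 h before reading; nearly all actives have a fitted effect of over 60% in size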
How it was run: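 Acute toxicity is scored as a concentration-dependent fall in intracellular ATP in human lymphoblastoid cells treated 24 hr at 37 C, measured by luciferase luminescence; Hill-equation modelling yields AC50.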

[6] = Cell Viability - LYMP2-008 (AID 980);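 also: cells exposed to compound for 24 h at 37 °C; nearly all actives have a fitted effect of over 60% in size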
How it was run: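 Acute cytotoxicity is scored as concentration-dependent loss of cellular ATP in a human lymphoblastoid line after 24 hr treatment at 37 C. ATP is quantified by luciferase luminescence.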

[7] = Cell Viability - LYMP2-010 (AID 981);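 also: cells exposed to compound for 24 hours at 37 °C; nearly all actives have a fitted effect of over 55% in size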
How it was run: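 Acute toxicity is scored as a concentration-dependent loss of cellular ATP in human lymphoblastoid cells after 24 hr compound exposure in complete medium. Tetraoctylammonium bromide is the positive control.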

[8] = Cell Viability - LYMP2-012 (AID 982);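 also: cellular ATP by luciferase luminescence where a drop means cytotoxicity; cells exposed to compound for one day before reading; nearly all actives have a fitted effect of over 55% in size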
[9] = Cell Viability - LYMP2-014 (AID 983);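 also: series mostly up to about 92 µM; cells exposed to compound for 24 h at 37 °C; nearly all actives have a fitted effect of over 50% in size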
How it was run: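 Decrease in intracellular ATP after 24 hr treatment at 37 C, measured by luciferase luminescence, indicated cytotoxicity. Concentration-response data were fitted with the standard Hill equation to give AC50.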

[10] = Cell Viability - LYMP2-016 (AID 984);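 also: cells exposed to compound for 24 hours at 37 °C; nearly all actives have a fitted effect of over 55% in size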
How it was run: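 Cells were seeded at 2500 per well and rested 5 hr before a 24 hr compound exposure at 37 C. Viability was then gauged as cellular ATP by luciferase luminescence, with AC50 values fitted to the Hill equation.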

[11] = Cell Viability - LYMP2-018 (AID 985); also: nearly all actives have a fitted effect of over 50% in size
How it was run: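 Acute cytotoxicity is scored as a concentration-dependent drop in intracellular ATP after 24 hr exposure of the lymphoblastoid line in complete culture medium, measured by luciferase luminescence. Potency is expressed as AC50 from Hill modelling.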

[12] = Cell Viability - LYMP2-020 (AID 986)
How it was run: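 Acute cytotoxicity in a human lymphoblastoid line is scored as a concentration-dependent fall in cellular ATP after 24 hr at 37 C in complete medium. The positive control is tetraoctylammonium bromide, and potency is given as Hill-fit AC50.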

[13] = Cell Viability - LYMP2-022 (AID 987); also: nearly all actives have a fitted effect of over 55% in size
How it was run: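 Acute toxicity in a human lymphoblastoid line is scored as decreased intracellular ATP after 24 hr compound treatment at 37 C. ATP is measured by CellTiter-Glo luminescence; curves are fitted with the Hill equation to give AC50.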

[14] = Cell Viability - LYMP2-024 (AID 988); also: nearly all actives have a fitted effect of over 60% in size
How it was run: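 Acute toxicity is measured as concentration-dependent loss of intracellular ATP in a human lymphoblastoid line treated 24 hours at 37 C. Luciferase luminescence quantifies ATP; AC50 values come from standard Hill-equation modelling.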

[15] = Cell Viability - LYMP2-026 (AID 989);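 also: cells exposed to compound for 24 h at 37 °C; nearly all actives have a fitted effect of over 50% in size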
How it was run: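 Concentration-dependent loss of intracellular ATP in human lymphoblastoid cells after 24 hr at 37 C, quantified by luciferase luminescence. AC50 derived from standard Hill equation.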

[16] = Cell Viability - LYMP1-002 - Assay at 24 hr (AID 993)
How it was run: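 qHTS, LYMP1-002 lymphoblastoid, 24 h cpd, 37 C, CellTiter-Glo ATP luminescence; AC50 via Hill eq.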

[17] = Cell Viability - LYMP1-002 - Assay at 40 hr (AID 994); also: nearly all actives have a fitted effect of over 60% in size
How it was run: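 Viability in the human lymphoblastoid line was measured as intracellular ATP via CellTiter-Glo after 40 hr compound exposure. Tetraoctylammonium bromide served as positive control.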

[18] = molecular target: Alpha-galactosidase A (Homo sapiens) (UniProt P06280); experiment: Counterscreen for Glucocerebrosidase Inhibitors: qHTS Assay for Human alpha-Galactosidase at pH 4.5 (AID 992)
How it was run: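 Human enzyme (2 nM) with 80 uM 4-methylumbelliferyl alpha-D-galactopyranoside in 50 mM citric acid, 0.005% Tween-20, pH 4.5, 20 min at room temperature. Compounds 0.7 nM–77 uM; fluorescence Ex 365/Em 440 after pH 10 stop; AC50 from Hill fits.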

[19] = molecular target: alpha-glucosidase (Oryza sativa, rice) (UniProt Q653V4); experiment: Counterscreen for Glucocerebrosidase Inhibitors: qHTS Assay for Rice alpha-Glucosidase at pH 5.0 (AID 997)
How it was run: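 Rice alpha-glucosidase (4 nM final) with 400 uM 4-methylumbelliferyl-alpha-D-glucopyranoside in citrate buffer pH 5.0, 20 min at room temperature, stopped at pH 10; fluorescence 365/440 nm, compounds 0.7 nM–77 uM, AC50 from Hill fits.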

[20] = molecular target: Alpha-galactosidase (Coffea arabica) (UniProt Q42656); experiment: Counterscreen for Glucocerebrosidase Inhibitors: qHTS Assay for Coffee Bean alpha-Galactosidase at pH 5.9 (AID 998)
How it was run: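 Compounds were titrated from 0.7 nM to 77 uM against green coffee bean alpha-galactosidase (2 nM) using 80 uM fluorogenic 4-methylumbelliferyl substrate. After 20 min at room temperature, reactions were stopped at pH 10 and read by fluorescence.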

Measured: Potency

Chain of Alpha-galactosidase A (Homo sapiens) (P06280 whole entry, looked up): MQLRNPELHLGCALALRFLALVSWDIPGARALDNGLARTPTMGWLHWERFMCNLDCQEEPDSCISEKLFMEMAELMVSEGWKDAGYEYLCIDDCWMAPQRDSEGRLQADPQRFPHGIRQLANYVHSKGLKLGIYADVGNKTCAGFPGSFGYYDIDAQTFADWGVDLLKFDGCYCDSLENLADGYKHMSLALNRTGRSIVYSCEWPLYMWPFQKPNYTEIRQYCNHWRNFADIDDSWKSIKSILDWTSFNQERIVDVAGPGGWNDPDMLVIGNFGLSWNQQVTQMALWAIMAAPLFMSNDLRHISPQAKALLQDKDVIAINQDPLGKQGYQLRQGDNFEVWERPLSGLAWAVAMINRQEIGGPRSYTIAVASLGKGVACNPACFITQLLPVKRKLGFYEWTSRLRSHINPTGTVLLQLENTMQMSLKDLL
Chain of Alpha-galactosidase (Coffea arabica) (Q42656 whole entry, looked up): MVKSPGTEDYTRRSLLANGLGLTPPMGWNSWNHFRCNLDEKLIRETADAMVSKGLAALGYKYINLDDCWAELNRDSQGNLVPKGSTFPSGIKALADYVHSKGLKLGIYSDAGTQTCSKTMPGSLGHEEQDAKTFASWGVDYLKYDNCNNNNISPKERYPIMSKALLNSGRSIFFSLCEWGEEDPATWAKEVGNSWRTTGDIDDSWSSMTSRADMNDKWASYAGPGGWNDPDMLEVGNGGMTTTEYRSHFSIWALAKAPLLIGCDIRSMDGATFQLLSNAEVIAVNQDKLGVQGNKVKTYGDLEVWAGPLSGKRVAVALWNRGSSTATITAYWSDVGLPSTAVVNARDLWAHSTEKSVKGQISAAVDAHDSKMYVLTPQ

CCOCCOC(C)=O
not listed: [18] | [19] | [20]
inactive: all other assays above

O=C(O)C(Cl)Cl
not listed: [18] | [19] | [20]
inactive: all other assays above

Nc1ccc(Cl)cc1
not listed: [18] | [19] | [20]
inactive: all other assays above

CN(C)NC(=O)CCC(=O)O
not listed: [18] | [19] | [20]
inactive: all other assays above

COc1ccc(C(c2ccc(OC)cc2)C(Cl)(Cl)Cl)cc1
not listed: [18] | [19] | [20]
inactive: all other assays above

CCCCOC(=O)c1ccccc1C(=O)OCc1ccccc1
not listed: [18] | [19] | [20]
inactive: all other assays above

O=[N+]([O-])c1cc([N+](=O)[O-])c2ccccc2c1
not listed: [18] | [19] | [20]
inactive: all other assays above

OCCCBr
not listed: [18] | [19] | [20]
inactive: all other assays above

O=S(=O)(c1ccc(Cl)cc1)c1ccc(Cl)cc1
not listed: [18] | [19] | [20]
inactive: all other assays above

COC(C)(C)CCCC(C)C/C=C/C(C)=C/C(=O)OC(C)C (stereo not drawn)
not listed: [18] | [19] | [20]
inactive: all other assays above

Nc1ccc(Sc2ccc(N)cc2)cc1
not listed: [18] | [19] | [20]
inactive: all other assays above

CCCN(CCC)[C@@H]1CCc2ccc(O)cc2C1
inactive: [18] | [19]

Cc1nc(-c2ccc(-c3ccc(C(=O)N4CCc5cc6c(cc54)C4(CCN(C)CC4)CO6)cc3)c(C)c2)no1
inactive: [18] | [19]

CC(=O)NCCc1c[nH]c2ccccc12
inactive: [18] | [19]

NCCc1c[nH]c2ccccc12
inactive: [18] | [19]

CCCCc1ccc(C(=O)O)nc1
inactive: [18] | [19]

CS(=O)(=O)Nc1ccc([N+](=O)[O-])cc1Oc1ccccc1
inactive: [20]

Cn1cnc(CCN)c1
inactive: [18] | [19]

C[C@@H]1O[C@H](C[N+](C)(C)C)C[C@H]1O
inactive: [18] | [19]

CC1=NN=C(c2ccc(N)cc2)c2cc3c(cc2C1)OCO3
inactive: [18] | [19]

O=C(O)CC[N+](=O)[O-]
inactive: [18] | [19]

CNCCc1c[nH]c2ccc(O)cc12
inactive: [18] | [19]

CC(C)Oc1cccnc1N(C)C1CCN(Cc2ccccc2)CC1
inactive: [18] | [19]

COc1ccc2c(c[n+](C)c3c4cc5c(cc4ccc23)OCO5)c1OC
inactive: [18] | [19]

NC(N)=NOCCC(N)C(=O)O (stereo not drawn)
inactive: [18] | [19] | [20]

CN[C@@H]1C[C@@H](c2ccc(Cl)c(Cl)c2)c2ccccc21
inactive: [18] | [19]

O=C1CCCN1CC#CCN1CCCC1
inactive: [18] | [19]

CC[C@@]1(O)C(=O)OCc2c1cc1n(c2=O)Cc2cc3ccccc3nc2-1
inactive: [18] | [19]

c1ccc(CCCN2CCN(CCOC(c3ccccc3)c3ccccc3)CC2)cc1
inactive: [18] | [19]

CNCCc1ccc(O)c(O)c1
inactive: [18] | [19]

Clc1cnc(Oc2ccc(Oc3ncc(Cl)cc3Cl)cc2)c(Cl)c1
inactive: [18] | [19]

CCCN1CCC[C@H](c2cccc(O)c2)C1
inactive: [18] | [19]

NCc1cc(=O)[nH]o1
inactive: [18] | [19]

CCCN1CCO[C@@H]2c3cc(O)ccc3OC[C@H]21
inactive: [18] | [19]

Cc1c(C(=O)c2cccc3ccccc23)c2cccc3c2n1[C@H](CN1CCOCC1)CO3
inactive: [18] | [19]

S=C(NC1CCCCC1)N1CCC(c2cnc[nH]2)CC1
inactive: [18] | [19] | [20]

NCCS
inactive: [20]

C#CCOC(=O)C1=CCCN(C)C1
inactive: [18] | [19]

NCCc1c[nH]c2ccc(O)cc12
inactive: [18] | [19] | [20]

c1ccc2sc(C3(N4CCCCC4)CCCCC3)cc2c1
inactive: [18] | [19]

Cc1nccc2c1[nH]c1ccccc12
inactive: [18] | [19]
